According to PubChem BioAssay (NCI):
The panel holds about 83,000 compounds, 20% with a hit somewhere; the sample as a whole holds those more often.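 Step 1: grow cells in 96-well plates. Step 2: add test compound at a single concentration. Step 3: incubate 48 h. Step 4: record percent growth.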 Unmarked numbers belong to inactive results. Activity calls are given as the source filed them.

Tested on: BT-549 breast
Test: NCI-60 one-dose screen, 48 h (100 = growth as untreated, 0 = no growth, -100 = all killed)
Conditions: 10 µM
Experimental: Growth inhibition of the BT-549 human tumor cell line is measured as a screen for anti-cancer activity. Cells are grown in 96 well plates and exposed to the test compound for 48 hours. Compounds are tested at a single concentration, which is 10^-5 M for most compounds. The reported endpoint is percent growth (GI% or GIPRCNT), where numbers from 0 - 100% represent growth inhibition, and numbers from -100% - 0 represent cell death. For example, a value of 40 represents 60% growth inhibition. A value of 0 means no net growth occurred over the course of the experiment. A value of -40 indicates 40% of cells at the beginning of the experiment died by the end of the experiment. A value of -100 means all cells are dead at the end of the experiment.
NCI-60 Human Tumor Cell Lines Screen was performed using the standard one-dose NCI protocol, which is described in more detail at https://dtp.cancer.gov/discovery_development/nci-60/default.htm.
Compounds with GIPRCNT values below 10 were considered active. Activity score was based on GIPRCNT using the following formula: […]
Score is 0 for GIPRCNT values of 100 or above, 50 for GIPRCNT values of 0, and 100 for GIPRCNT values of -100.

**Q.** Which growth does the source give for `O=C(Nc1cccc2c1CCCC2)c1cc2ccccc2cc1O` here?
**A.** 27.4%

**Q.** With `CCN(CC)CCCC(Nc1c2ccc(Cl)cc2nc2ccc(OC)cc12)c1ccc(F)cc1` (stereo not given) as the compound, how does the growth read?
**A.** 81.5%

**Q.** How did the growth turn out when `Cc1nn(-c2ccc(-c3ccc(OC(F)(F)F)cc3)cc2)c2nc(Cc3ccccc3)nc(N)c12` was run?
**A.** 99.4%

**Q.** With `CC(=O)C1N=NCC1c1ccccc1` (stereo not given) as the compound, how does the growth read?
**A.** 105%

**Q.** With `COc1cc2c3c(n(C4CCNCC4)c(=O)c2cc1OC)-c1cc2c(cc1C3=O)OCO2` as the compound, how does the growth read?
**A.** -58% (active)

**Q.** For `Nc1cc(Br)c(-c2nn3c(CCC(=O)c4nc5ccccc5[nH]4)nnc3s2)c(Br)c1`, which growth is on record?
**A.** 105%

**Q.** Which growth does the source give for `CC(C1=C(CN(C(=O)Cc2cn(-c3ccccc3)nc2-c2ccc(Cl)cc2)C(C)C)Cc2ccccc21)c1ccccn1` (stereo not given) here?
**A.** 88%

**Q.** With `C[C@@H](O)[C@H]1C(=O)N2C(C(=O)O)=C(SC3CN[C@H](C(=O)N(C)C)C3)[C@H](C)[C@H]12` (stereo not given in full) as the compound, how does the growth read?
**A.** 105%

**Q.** How did the growth turn out when `NC1=NC(c2ccccc2)C2=C(N1)/C(=C/c1ccccc1)CCC2` (stereo not given) was run?
**A.** 112%

**Q.** `CCN(CC)c1ccc(/C=C2\SC(=O)C(Nc3nnc(-c4cccnc4SCc4ccccc4)o3)C2=O)cc1` (stereo not given) was tested. Which growth did it give?
**A.** 59.3%

**Q.** With `Clc1nc2ccc(Br)cc2cc1-c1nc2ccccc2[nH]1` as the compound, how does the growth read?
**A.** 85.9%

**Q.** How did the growth turn out when `COc1cc2cc(Oc3ccc(NC(=O)Nc4ccc(C(F)(F)F)cc4)cc3)c(C)nc2cc1OC` was run?
**A.** 113%

**Q.** With `CC(=O)Nc1ccc(S(=O)(=O)c2ccnc3cc(Cl)ccc23)cc1` as the compound, how does the growth read?
**A.** 94.9%

**Q.** With `COc1cc2c3c(n(C4CCN(C)CC4)c(=O)c2cc1OC)-c1cc2c(cc1C3=O)OCO2` as the compound, how does the growth read?
**A.** 59.7%

**Q.** `CC(C)c1cc(N=O)cc(C(C)C)c1O` was tested. Which growth did it give?
**A.** 111%

**Q.** With `O=C(N/N=C/c1cc([N+](=O)[O-])ccc1O)c1cccc2ccccc12` as the compound, how does the growth read?
**A.** 45.2%

**Q.** How did the growth turn out when `COc1ccc2c(c1)C(=O)/C(=C/c1ccc([N+](=O)[O-])o1)O2` was run?
**A.** -49.9% (active)

**Q.** Which growth does the source give for `COc1ccc(-c2cc(-c3ccccc3)nc(SCCCC(=O)NO)n2)cc1` here?
**A.** 19.6%

**Q.** Which growth does the source give for `O[C@@H]1CO[C@H]2[C@@H]1OC[C@@H]2O` here?
**A.** 112%

**Q.** For `CN(C)c1ncnc2c1nnn2C1OC(CO)C(O)C1O` (stereo not given), which growth is on record?
**A.** 46.1%

**Q.** For `Clc1ccc(C2=NN=C3C(Cc4ccccc4)=Nc4ccccc4N3C2)cc1`, which growth is on record?
**A.** 88.8%

**Q.** For `O=C(Nc1cc(Cl)cc2c1-c1ccc(Cl)cc1C2O)C(Cl)Cl` (stereo not given), which growth is on record?
**A.** 95.3%

**Q.** With `CCN(CC)CCN1c2nc3ccccc3cc2Sc2cc3ccccc3nc21` as the compound, how does the growth read?
**A.** -92.4% (active)

**Q.** For `COc1ccc(/C=c2\sc3n(c2=O)C(c2cc(OC)c(OC)c(OC)c2)C=C(c2ccc(OC)c(OC)c2)N=3)cc1OC` (stereo not given), which growth is on record?
**A.** 88.5%

**Q.** `O=C(O)c1ccc(-n2cc(CNc3ccc(Oc4ccccc4)cc3)c(-c3ccccc3)n2)cc1` was tested. Which growth did it give?
**A.** 83.1%

**Q.** For `COc1cc(-c2nn(-c3cccc(NC(=O)CN4CCOCC4)c3)cc2-c2cccnc2)ccc1Cl`, which growth is on record?
**A.** 62.2%

**Q.** `COc1ccc(-c2cc(-c3ccc(Cl)cc3)nc(SCCCC(=O)NO)n2)cc1` was tested. Which growth did it give?
**A.** 26.1%

**Q.** For `COc1ccc(-c2nn(-c3cccc(Cl)c3)cc2-c2c(C#N)c(N)n(N)c(=O)c2C#N)cc1`, which growth is on record?
**A.** 58%

**Q.** For `CCOC(=O)N/N=C/c1ccc(OC)c(OC)c1`, which growth is on record?
**A.** 106%

**Q.** For `NC(CSC(c1ccccc1)(c1ccccc1)c1cccc2ccccc12)C(=O)O` (stereo not given), which growth is on record?
**A.** 91.7%

**Q.** How did the growth turn out when `CC[C@H]1OC(=O)[C@H](C)[C@@H](O[C@H]2C[C@@](C)(OC)[C@@H](O)[C@H](C)O2)[C@H](C)[C@@H](O[C@@H]2O[C@H](C)C[C@H](N(C)C)[C@H]2O)[C@](C)(OC)C/C(C)=C2/O[C@@]1(C)C=C2C` was run?
**A.** 78.7%

**Q.** `CCn1cc(C(=O)O)c(=O)c2cc(F)c(N3CCNCC3)cc21` was tested. Which growth did it give?
**A.** 110%

**Q.** Which growth does the source give for `Cc1c2cnccc2c(C)c2c1c1cc(O)ccc1n2C(C)C` here?
**A.** -2.72% (active)

**Q.** For `COc1ccc(NC(=O)C2CC3C=CC2C3)c([N+](=O)[O-])c1` (stereo not given), which growth is on record?
**A.** 139%

**Q.** `COc1ccc2cc(-c3nc4ccccc4s3)c(Cl)nc2c1OC` was tested. Which growth did it give?
**A.** 114%

**Q.** For `CCCN(CCC)C(=O)[C@H](CC)[C@@H]1CC[C@@H](C)[C@@H]([C@H](C)[C@@H](O)[C@@H](C)C(=O)[C@H](CC)C2O[C@]3(C=C[C@@H](O)[C@]4(CC[C@@](C)([C@H]5CC[C@](O)(CC)[C@H](C)O5)O4)O3)[C@H](C)C[C@@H]2C)O1` (stereo not given in full), which growth is on record?
**A.** 6.17% (active)

**Q.** `CCc1c2c(nc3ccc(OC(=O)N4CCC(N5CCCCC5)CC4)cc13)-c1cc3c(c(=O)n1C2)COC(=O)[C@]3(O)CC` was tested. Which growth did it give?
**A.** 22.1%

**Q.** Which growth does the source give for `Nc1ccn(Cc2nnc(CCC(=O)c3nc4ccccc4[nH]3)o2)c(=O)n1` here?
**A.** 74.5%

**Q.** How did the growth turn out when `Clc1nc2ccccc2cc1Cn1nnc(Cc2ccccc2)n1` was run?
**A.** 38.9%

**Q.** How did the growth turn out when `COc1cc(OC)c2c(=O)c(O)c(-c3ccccc3)oc2c1` was run?
**A.** 85.6%
